{"source": "PubChem BioAssay (NCI)", "note": "Compounds without any hit were thinned out: in the full panel of roughly 83,000, 20% have a hit.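 Step 1: grow cells in 96-well plates. Step 2: add test compound at a single concentration. Step 3: incubate 48 h. Step 4: record percent growth.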 Unmarked numbers belong to inactive results. Active and inactive are the calls of the source. Rule for the calls: active = growth percent below 10; inactive = the rest."}
{"tested_on": "HL-60(TB) leukemia", "test": "NCI-60 one-dose screen, 48 h (100 = growth as untreated, 0 = no growth, -100 = all killed)", "conditions": "10 µM unless noted"}
{"compound": "COc1ccc2nc(Cl)c(-c3cc(-c4ccccc4)nc(=S)[nH]3)cc2c1", "growth": "19.6%"}
{"compound": "COc1ccc(CCC2NCCc3c(Br)c4c(c(OC)c32)OCO4)cc1", "note": "(stereo not given)", "growth": "-11.6% (active)"}
{"compound": "C=CCn1c(SCC(=O)Nc2ccc(C(=O)/C=C/c3ccccc3)cc2)nnc1-c1c[nH]c2ccccc12", "growth": "32.4%"}
{"compound": "CN1C(=O)N(C)C2SC(N/N=C/c3ccc(F)cc3)=NC21", "note": "(stereo not given)", "growth": "-4.65% (active)"}
{"compound": "O=C(c1ccc(Cl)cc1)C1[C@H](c2ccccc2Cl)[C@@H](c2ccccc2)NC12C(=O)Nc1ccccc12", "note": "(stereo not given in full)", "growth": "-35.1% (active)"}
{"compound": "Cn1cc(Nc2ncnc(-c3ccc(N4CCCC4)c(C#N)c3)n2)cn1", "growth": "49.1%"}
{"compound": "Nc1cccc(SCc2cc3ccccc3[nH]c2=O)c1", "growth": "42.2%"}
{"compound": "COc1cc(CNC(=O)C[C@H](C)CCC=C(C)C)ccc1OCc1cn(-c2ccccc2F)nn1", "growth": "91.5%"}
{"compound": "Cc1ccc(-c2nc(C#N)c(S(=O)(=O)N3CCN(S(C)(=O)=O)CC3)o2)cc1", "growth": "2.43% (active)"}
{"compound": "COc1cc(CNC(=O)C[C@H](C)CCC=C(C)C)ccc1OCc1cn(-c2ccc(Br)cc2)nn1", "growth": "88.4%"}
{"compound": "COc1ccccc1/C=C/c1cccc(NC(=S)NCCCCN(C)C)c1", "growth": "-41.7% (active)"}
{"compound": "Fc1ccc(-c2csc(Nc3cccc(Nc4nc(-c5ccc(F)cc5)cs4)c3)n2)cc1", "growth": "74.3%"}
{"compound": "C#CCOc1cc(N(CC)CC)ccc1C(C(=O)NC(C)(C)C)N(C(=O)C1CCc2cc(F)ccc2O1)c1ccccc1F", "note": "(stereo not given)", "growth": "-13.5% (active)"}
{"compound": "C=C1CCC2C3(C)COC(c4cccs4)OC3CCC2(C)C1CC(Sc1ccccc1)C1=CCOC1=O", "note": "(stereo not given)", "growth": "19.4%"}
{"compound": "COc1ccc(C(=O)C[n+]2cccc3c4ccccc4ccc32)cc1", "growth": "22%"}
{"compound": "O=C1Nc2cc(-c3ccc(NS(=O)(=O)c4ccc(-c5ccccc5)cc4)cc3)ccc2/C1=C/c1ccc[nH]1", "growth": "31%"}
{"compound": "CC(=O)Nc1ccc(-n2cnc3cc(-c4ccc(O)cc4)ccc32)cc1C", "growth": "26.6%"}
{"compound": "O=C(Nc1ccc(OCC(=O)c2ccc(Cl)cc2)cc1)Nc1ccc(Cl)c(C(F)(F)F)c1", "growth": "12.5%"}
{"compound": "O=c1[nH]c2ccccc2cc1CSc1ccccc1Nc1nccc(-c2ccc3c(c2)OCO3)n1", "growth": "98%"}
{"compound": "Cn1cc(-c2cc3nc(-c4cn(C)c5ncc(Br)cc45)cc(N)n3n2)c2ccccc21", "growth": "-60.3% (active)"}
{"compound": "CC(C)(C)OC(=O)/C=C/c1cccc2c1C(=O)NC(C)(c1cc3cc(Cl)ccc3oc1=O)N2", "note": "(stereo not given)", "growth": "-6.16% (active)"}
{"compound": "O=C(N/C(=C1/OCCN1Cc1ccccc1)[P+](c1ccccc1)(c1ccccc1)c1ccccc1)c1ccccc1", "growth": "-13.1% (active)"}
{"compound": "CC1=C(C(=O)OC(C)C)C(c2ccc(O)cc2)NC(=O)N1", "note": "(stereo not given)", "growth": "90.2%"}
{"compound": "N/C(=N\\c1nc2ccccc2s1)NC(=O)Nc1ccc(Cl)cc1Cl", "growth": "-66% (active)"}
{"compound": "Cn1cc(-c2cc(N)n3nc(-c4cn(C)c5ncccc45)cc3n2)c2cccnc21", "growth": "39.2%"}
{"compound": "O=C1Nc2ccc(Cl)cc2/C1=C/c1cccc(OCc2ccccn2)c1", "growth": "-25% (active)"}
{"compound": "COc1cc2c(c(OC)c1OC)C(=O)CC(c1cccc(NC(=O)c3cccc(NC(=O)[C@H](C)NC(=O)OC(C)(C)C)c3)c1)O2", "note": "(stereo not given in full)", "growth": "71.2%"}
{"compound": "O=C(CSc1nnc(-c2c[nH]c3ccccc23)n1-c1ccccc1)Nc1ccc(C(=O)/C=C/c2ccccc2Cl)cc1", "growth": "78%"}
{"compound": "O=C(CSc1nnc(-c2c[nH]c3ccccc23)n1-c1ccccc1)c1ccc(Cl)cc1", "growth": "88.9%"}
{"compound": "O=c1oc2ccccc2cc1-c1csc(N=Nc2c(O)[nH]c3ccc(Cl)cc23)n1", "growth": "99.1%"}
{"compound": "Cc1cccc(NC(=O)[C@]23CCC(C)(C)CC2C2=CCC4[C@@]5(C)C[C@@H](O)[C@H](O)[C@@](C)(CO)C5CC[C@@]4(C)[C@]2(C)CC3)c1", "note": "(stereo not given in full)", "growth": "-14.4% (active)"}
{"compound": "CC(C)CCSc1nc(NC2CC2)c(C#N)c(-c2ccc(C(C)C)cc2)n1", "growth": "80.4%"}
{"compound": "COc1c(B(O)O)cc(F)cc1-c1nc2ccc3[nH]ncc3c2c2c1COCC2", "growth": "22.5%"}
{"compound": "CCCCCCCCOc1cccc(S(=O)(=O)Nc2ccc(C)cc2C(=O)O)c1", "growth": "101%"}
{"compound": "CC1(C)CC[C@]2(C(=O)O)CC[C@]3(C)C(=CCC4[C@@]5(C)C[C@@H](O)[C@@H]6OC(c7cccc(F)c7)OC[C@@]6(C)C5CC[C@]43C)C2C1", "note": "(stereo not given in full)", "growth": "9.5% (active)"}
{"compound": "O=C(CSc1nc2ccccc2c(=O)[nH]1)Nc1ccccc1C(=O)O", "growth": "103%"}
{"compound": "Cn1c(O)c(N=Nc2nc(-c3cc4ccccc4oc3=O)cs2)c2cc(Br)ccc21", "growth": "96.6%"}
{"compound": "CN(C)c1nc(NCCNS(=O)(=O)c2ccc(C(=O)/C=C/c3ccc(C(F)(F)F)cc3)cc2)nc(N2CCOCC2)n1", "growth": "-25.1% (active)"}
{"compound": "N#Cc1cc(-c2ccnc(Nc3ccc(N4CCN(C5COC5)CC4)cc3)n2)ccc1N1CCCC1", "growth": "48.1%"}
{"compound": "CC(C)(C)Nc1nc2cc(Cl)c(Cl)cc2nc1S(C)(=O)=O", "growth": "36.8%"}
